CYP2C9 inh = human CYP2C9 inhibition | P11712 | CYP2C9 Supersomes, luciferin-H conversion, luminescence | inhibition, % at 5 µM | hit rate 20% among 96,000;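 active = blocking of liver enzyme CYP2C9 beyond about 50% at 5 µM, limit read from the data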
CYP2C19 inh = human CYP2C19 inhibition | P33261 | CYP2C19 Supersomes, luciferin-H EGE luminescence, 30 min | inhibition, % at 5 µM | hit rate 21% among 96,000 | AID 778;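 active = CYP2C19 inhibition above a set limit at 5 µM in the primary screen, cut at about 50% in these data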;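 also: plate controls were negative control wells for no effect and 2.5 mM tranylcypromine positive control for full effect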
Target sequence (P33261 whole entry, looked up): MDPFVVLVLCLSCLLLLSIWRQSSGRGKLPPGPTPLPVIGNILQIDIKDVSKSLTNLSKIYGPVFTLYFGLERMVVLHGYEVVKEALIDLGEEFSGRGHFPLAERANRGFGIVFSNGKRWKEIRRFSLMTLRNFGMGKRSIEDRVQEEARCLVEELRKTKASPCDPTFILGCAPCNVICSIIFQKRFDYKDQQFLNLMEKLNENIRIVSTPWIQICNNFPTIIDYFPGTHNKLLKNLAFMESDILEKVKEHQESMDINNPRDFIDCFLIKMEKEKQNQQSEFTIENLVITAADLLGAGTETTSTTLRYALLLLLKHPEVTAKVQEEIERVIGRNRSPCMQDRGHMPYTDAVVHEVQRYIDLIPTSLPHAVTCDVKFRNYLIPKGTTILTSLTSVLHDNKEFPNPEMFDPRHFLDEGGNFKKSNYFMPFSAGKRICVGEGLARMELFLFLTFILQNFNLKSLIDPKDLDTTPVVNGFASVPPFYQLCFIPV
Cav32 inh = inhibitors of human Cav3.2 T-type calcium channel | Cav3.2-expressing cells, Fluo-4 calcium fluorescence FDSS; active compounds read low | B-score at 10 µM | hit rate 4% among 100,000 | AID 449739;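 active = single-dose well whose peak fluorescence ratio is a statistical outlier from its plate by either plate-standardised score or position-corrected B-score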
CYP2C9 act = CYP2C9 (human) activation | P11712 | recombinant CYP2C9, luciferin-H conversion, luminescence; active compounds read high; factor 1 = untreated enzyme, 0 = blocked | activation factor at 5 µM | hit rate 1.4% among 96,000 | AID 1024;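 active = activation factor of 2 or more for CYP2C9 at a 5 µM dose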;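 also: 0 = sulfaphenazole-blocked wells and 1 = vehicle-only wells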
CYP2C19 activ = activators of human cytochrome P450 2C19; P33261; recombinant CYP2C19, luciferin-H EGE luminescence; active compounds read high; 0 = fully inhibited enzyme, 1 = untreated enzyme; activation factor at 5 µM; 96,000 tested, under 10 active;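 active = activation factor of at least 2 at 5 µM in the primary screen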;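 also: 0 = wells with 2.5 mM tranylcypromine and 1 = vehicle-only wells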
* hit, by the source's call. This is a sample that favours compounds with a hit; in the whole collection about 27% have one here.

Screening CC(C)CCn1c(N)c(S(=O)(=O)c2cccs2)c2nc3ccccc3nc21 returned CYP2C9 inh 85*, CYP2C19 inh 39, Cav32 inh -1.7, CYP2C9 act 0.2 and CYP2C19 activ 0.6.
`Cn1c(=O)c2c(nc(NCc3cccnc3)n2Cc2ccc(Cl)cc2)n(C)c1=O` gave CYP2C9 inh 70*, CYP2C19 inh 54*, Cav32 inh -7.2*, CYP2C9 act 0.3 and CYP2C19 activ 0.5.
`O=C(NCCC1=CCCCC1)c1ccc2c(=O)n3c(nc2c1)CCCCC3` gave CYP2C9 inh 94*, CYP2C19 inh 75*, Cav32 inh -1.1, CYP2C9 act 0.1 and CYP2C19 activ 0.3.
Screening COc1cc2c(C(=O)NCc3ccc(C)o3)cn(CC(C)C)c(=O)c2cc1OC returned CYP2C9 inh 11, CYP2C19 inh 8, Cav32 inh 1.6, CYP2C9 act 0.9 and CYP2C19 activ 0.9.
CCOC(=O)c1sc(NC(=O)c2cc3n(n2)C(C(F)(F)F)CC(c2ccccc2)N3)c(C(=O)OCC)c1C (configuration not stated) was read as CYP2C9 inh 27, CYP2C19 inh 6, Cav32 inh -0.02, CYP2C9 act 0.7 and CYP2C19 activ 0.9.
`CCC(C)[C@H](NC(=O)NCC1CCCO1)C(=O)OC` (some centres not stated) gave CYP2C9 inh -12, CYP2C19 inh -14, Cav32 inh 0.44, CYP2C9 act 1.1 and CYP2C19 activ 1.1.
Screening C[N+](C)(C)CCCCCCCCCC[N+](C)(C)C returned Cav32 inh 1.5.
N#CC1=C2SCN(c3ccccc3)CN2C(=O)CC1c1ccccc1Cl (configuration not stated) was read as CYP2C9 inh 61*, CYP2C19 inh 27, Cav32 inh -1.3, CYP2C9 act 0.4 and CYP2C19 activ 0.7.
Cc1c(NC(=O)CSc2nnc3c4ccccc4n(CCc4ccccc4)c3n2)c(=O)n(-c2ccccc2)n1C was read as CYP2C9 inh 33, CYP2C19 inh 23, Cav32 inh 0.27, CYP2C9 act 0.7 and CYP2C19 activ 0.8.
CCOC(=O)C1=NN(c2ccccc2C)C2=NC(C)=C(C(=O)OC)C(c3cccs3)N12 (configuration not stated) was read as Cav32 inh -6*.
Screening COc1cc2c(cc1OC)C(c1cccc(OC)c1OC)CC(=O)N2 (configuration not stated) returned CYP2C9 inh 32, CYP2C19 inh 18, Cav32 inh 0.13, CYP2C9 act 0.7 and CYP2C19 activ 0.8.
Cc1cc(C)nc(SCc2nc(N)nc(-c3ccccc3O)n2)n1 was read as CYP2C9 inh 36, CYP2C19 inh 85*, Cav32 inh -1.2, CYP2C9 act 0.6 and CYP2C19 activ 0.1.
For O=C(OCC(=O)N1N=C(c2ccc(Cl)cc2)CC1c1ccco1)c1ccccc1O (configuration not stated) the results were CYP2C9 inh 88*, CYP2C19 inh 17, Cav32 inh -4.7*, CYP2C9 act 0.1 and CYP2C19 activ 0.8.
`CCOc1ccc(-c2cc(C(=O)N3CCN(C)CC3)c3ccccc3n2)cc1` gave CYP2C9 inh 22, CYP2C19 inh -4, Cav32 inh 0.094, CYP2C9 act 0.8 and CYP2C19 activ 1.
Screening CS(=O)(=O)c1ccc2nc(NC(=O)CCC(=O)c3cccs3)sc2c1 returned CYP2C9 inh 25, CYP2C19 inh -2, Cav32 inh 0.53, CYP2C9 act 0.7 and CYP2C19 activ 1.
`O=C(Cn1cc(C(=S)N2CCOCC2)c2ccccc21)N1CCOCC1` gave CYP2C9 inh 1, CYP2C19 inh -10, CYP2C9 act 1 and CYP2C19 activ 1.1.
`CN(C)c1ccnc(-n2cccc2/C=N/OCc2ccc(F)cc2Cl)c1C#N` gave CYP2C9 inh 96*, CYP2C19 inh 98*, Cav32 inh -5.4*, CYP2C9 act 0 and CYP2C19 activ 0.
Screening CCNS(=O)(=O)c1ccc2c3c(cccc13)C(=O)N2 returned CYP2C9 inh 29, CYP2C19 inh 70*, Cav32 inh 1.6, CYP2C9 act 0.7 and CYP2C19 activ 0.3.
Screening COc1ccc(S(=O)(=O)Nc2ccccc2C)cc1 returned CYP2C9 inh 51*, CYP2C19 inh 100*, Cav32 inh -2.2, CYP2C9 act 0.5 and CYP2C19 activ 0.

Screening results (PubChem)
